MsrA act: bovine MsrA enzyme activators, primary screen, biochemical, absorbance, HTS; purified bovine MsrA, absorbance read-out; activation, % at 10.6 µM; actives 0.3% (n = 360,000); in the data active = activation above about 7.5%
rCAG binder: binders of r(CAG) RNA repeats, primary screen, biochemical, fluorescence; r(CAG) RNA repeat, TO-PRO-1 dye displacement fluorescence; inhibition, % at 3 µM; actives 1.3% (n = 370,000); AID 651821, 2012;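 active = inhibition above the plate cutoff, the mean of all test compounds on that plate plus 3 SD, cut at about 35% in these data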;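 note: higher means more dye released from RNA so lower well fluorescence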
NadD block: inhibitors of S. aureus NadD, primary screen, biochemical, colorimetric, uHTS. actives 0.78% (n = 360,000). purified NadD enzyme, colorimetric absorbance read-out. inhibition, % at 20 µM; in the data active = inhibition above about 26%
MsrA inhibitor: bovine MsrA enzyme inhibitors, primary screen, biochemical, absorbance, HTS | AID 651718, 2012 | inhibition, % at 15.5 µM | Methionine sulfoxide reductase A (Bos taurus) | actives 0.75% (n = 360,000) | purified bovine MsrA, absorbance read-out; in the data active = inhibition above about 4.5%
rCAG bind conf: small molecules binding CAG repeat RNA – biochemical, fluorescence, confirmation. AID 652065, 2013. shares compounds with rCAG binder. r(CAG) RNA repeat, TO-PRO-1 dye displacement fluorescence. inhibition, % at 3 µM. actives 70% (n = 4,300);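 active = inhibition above a per-plate cutoff, the mean inhibition of sample wells plus 3 SD, cut at about 35% in these data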;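 note: loss of TO-PRO-1 fluorescence as compound displaces dye from 1x1 AA loop RNA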
DNA CAG counter: displacement of TO-PRO-1 from CAG DNA duplex, counter-screen for rCAG RNA repeat binder project, biochemical, fluorescence, TO-PRO-1 dye, d(CAG) DNA oligo; shares compounds with rCAG binder; d(CAG) DNA oligo TO-PRO-1 dye displacement; inhibition, % at 3 µM; actives 94% (n = 4,300);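 active = inhibition above its plate's cutoff, the mean test-well inhibition plus 3 SD, cut at about 4.8% in these data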;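 note: hits displace the dye from DNA and so lower well fluorescence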
DNA CAG DR: inhibitors of DNA CAG/GTC TO-PRO-1 complex, dose response, counter-screen for rCAG RNA repeat binder project, biochemical, fluorescence, TO-PRO-1 dye | shares compounds with rCAG binder | DNA CAG/GTC duplex TO-PRO-1 dye displacement fluorescence | IC50, µM | actives 20% (n = 250) | AID 686960, 2013; in the data active = IC50 below about 10 µM
Of the large screens only hits and unclear results are named; the others gave an inactive call (follow-up assays come after a bar, where shown). Compounds with a hit are over-represented: about 2.7% of the library has one in this group of screens.

CC(/C=C1\SC(=S)N(CCC(=O)Nc2cccc(C(=O)O)c2)C1=O)=C\c1ccccc1	rCAG binder 37.0 | rCAG bind conf 88.1 | DNA CAG counter 62.2
CC1(C(=O)NS(=O)(=O)c2cccs2)CCN1C(=O)C1(c2ccc(Cl)cc2)CC1 (stereo unspecified)	none
Cc1cc(C)cc(N(CC(=O)Nc2ccc(C)cc2Cl)S(=O)(=O)c2c(C)[nH]c(=O)[nH]c2=O)c1	rCAG binder 40.4 | rCAG bind conf 53.6 | DNA CAG counter 16.7
COc1cccc(CN(C)C(=O)C2CCN(S(=O)(=O)c3cccs3)CC2)c1OC	none
N#Cc1c2nc3ccccc3nc2n2cc(NC(=O)c3ccc(F)cc3)ccc12	rCAG binder 35.5 | rCAG bind conf 41.5 | DNA CAG counter 20.3
COc1cc(/C=C/C(=O)O)cc(S(=O)(=O)Nc2cc(C(F)(F)F)ccc2N2CCOCC2)c1OC	rCAG binder 41.0 | rCAG bind conf inactive | DNA CAG counter 5.8
O=C(COC(=O)c1ccc(NS(=O)(=O)c2cccs2)cc1O)NCc1ccccc1	rCAG binder 37.5 | rCAG bind conf inactive | DNA CAG counter 6.4
CCSc1nsc(NC(=O)Nc2ccccc2Cl)n1	none
CCC(NC(=O)c1ccc2c(ccn2Cc2cccc(-c3ccc(C(=O)O)cc3)c2)c1)c1ccccc1 (stereo unspecified)	rCAG binder 77.2 (no result: MsrA act, NadD block, MsrA inhibitor) | rCAG bind conf 76.6 | DNA CAG counter 35.0
Cc1cc[n+](-c2[nH]c(=O)sc2/C=N/N=C(\[O-])CCn2c3ccccc3c3ccccc32)cc1	none
O=C(CCCN1C(=O)/C(=C/c2ccccc2)SC1=S)Nc1ccccc1O	none
Fc1ccc(OCc2nc3ccccc3s2)cc1	none
COc1ccc(Nc2nnc(SCC(=O)N(CC(C)C)C3CCS(=O)(=O)C3)s2)cc1 (stereo unspecified)	none
O=C(O)C1=CC[C@@H](c2ccc(Cl)cc2)N(S(=O)(=O)c2ccc(Cl)cc2)[C@H]1c1ccc(F)cc1	rCAG binder 70 | rCAG bind conf 68 | DNA CAG counter 30
NNC(=O)c1cc(NS(=O)(=O)c2cccs2)cc(NS(=O)(=O)c2cccs2)c1	rCAG binder 41.9 | rCAG bind conf inactive | DNA CAG counter 4.7
CCNC(=O)NC1(C(=O)N2CCC(Cc3ccccc3)CC2)CCCCC1	none
CCCCN(C)c1c(C)nc2ccc(C(=O)NCc3ccc(OC)cc3)cn12	none
Cc1ccc(/C=C2\S/C(=N/S(=O)(=O)c3cccs3)NC2=O)cc1	rCAG binder 59.7 | rCAG bind conf 65.0 | DNA CAG counter 23.8
CC(C)c1ccc(C2c3[nH]c4ccccc4c3C[C@H]3C(=O)N(c4ccccc4C(=O)N4CCC(C(=O)O)CC4)C(=O)N23)cc1 (stereo partly specified)	rCAG binder 42.0 | rCAG bind conf 61.4 | DNA CAG counter 21.4
Cc1ccc(S(=O)(=O)N/N=C\c2cn(-c3ccccc3)nc2-c2ccccc2)cc1	none
COc1ccc(C(=O)NCC(c2ccccc2)N2CCCC2)cc1S(=O)(=O)N1CCOCC1 (stereo unspecified)	none
CC1CN(S(=O)(=O)c2ccc(C(=O)Nc3ccc(S(=O)(=O)Nc4nccs4)cc3)cc2)CC(C)O1 (stereo unspecified)	rCAG binder 57.0 | rCAG bind conf 65.0 | DNA CAG counter 18.8
Cc1ccc(S(=O)(=O)/N=C2/NC(=O)/C(=C\c3ccccc3)S2)cc1	rCAG binder 82.6 | rCAG bind conf 76.5 | DNA CAG counter 35.7
Cc1cc(C)c(S(=O)(=O)C(C)C)c(=O)[nH]1	none
Cc1ccc(C2c3[nH]c4ccccc4c3C[C@H]3C(=O)N(c4ccccc4C(=O)N4CCC[C@H]4C(=O)O)C(=O)N23)cc1 (stereo partly specified)	rCAG binder 38.7 | rCAG bind conf 57.3 | DNA CAG counter 18.1
COc1cc(/C=C2/C(=O)NN(c3ccc(Cl)cc3)C2=O)cc(Br)c1O	rCAG binder 46.5 | rCAG bind conf inactive | DNA CAG counter 8.9
Cc1ccc(C(=O)Nc2ccccc2C(=O)NC(Cc2ccccc2)C(=O)O)cc1 (stereo unspecified)	rCAG binder 42.8 | rCAG bind conf 38.3 | DNA CAG counter 8.7
O=C(/C(=N/N=C/c1ccc(O)c(O)c1O)c1ccccc1)c1ccccc1	rCAG binder 60.8 | rCAG bind conf 74.5 | DNA CAG counter 41.6
Cc1ccc2[nH]c(C(=O)O)c(NC(=O)CN3CCN(c4cccc(C)c4C)CC3)c2c1	rCAG binder 65.3 | rCAG bind conf 68.8 | DNA CAG counter 28.4
CC(=O)c1ccc(OCc2cc(C(=O)NC3CCCCC3)no2)cc1	none
COc1ccc(-c2csc(/C(C#N)=C\c3ccc(OC)c([N+](=O)[O-])c3)n2)cc1	none
COc1cc(/C=C/C(=O)OCC(=O)c2ccc[nH]2)cc(OC)c1OC	none
Cc1cc(C)cc(N(CC(=O)Nc2ccc(C(F)(F)F)cc2)S(=O)(=O)c2c(C)[nH]c(=O)[nH]c2=O)c1	rCAG binder 49.2 | rCAG bind conf 51.7 | DNA CAG counter 16.4
Cc1ccc(-c2csc(NC(=O)/C=C/c3ccco3)c2C(=O)O)cc1	rCAG binder 57.5 | rCAG bind conf 35.9 | DNA CAG counter 9.6
CCc1nnc(NS(=O)(=O)c2ccc(NC(=O)c3cccc([N+](=O)[O-])c3)cc2)s1	rCAG binder 45.1 | rCAG bind conf inactive | DNA CAG counter 4.9
COc1ccc(-c2csc(NC(=O)Nc3ccccc3)n2)cc1	rCAG binder 39.7 | rCAG bind conf inactive | DNA CAG counter 16.4
CCOc1ccc([C@@H]2CC=C(C(=O)O)[C@H](c3cccc(Cl)c3)N2S(=O)(=O)c2ccc(C)cc2)cc1	rCAG binder 69 | rCAG bind conf 71 | DNA CAG counter 33 | DNA CAG DR inactive
COc1ccc(OC)c(Nc2nc(-c3sc(NC(=O)CC(C)C)nc3C)cs2)c1	none
COc1cc(/C=C2\SC(=O)N(c3ccccc3Cl)C2=O)cc([N+](=O)[O-])c1O	rCAG binder 55.4 | rCAG bind conf 57.7 | DNA CAG counter 18.2
CCOc1cc(/C=N\n2nnnc2N)ccc1O	none

Screening results as filed in PubChem.
